Screen size: about 360,000 compounds; about 3,700 (1%) were called active. The list comes from a sample in which actives are over-represented; it also holds similar structures and randomly drawn compounds. Values without a mark were called inactive. Cut-off read from the data, not from the text of the source: active = activation above about 30%; inactive = the rest.
The molecules below were run against D(1A) dopamine receptor (Homo sapiens) (UniProt P21728) (assay: Allosteric Agonists of the Human D1 Dopamine Receptor: qHTS). Settings: HEK293 T-REx D1 cells, calcium flux, agonist mode; at 2 µM; stronger effect = higher value.
Sequence of D(1A) dopamine receptor (Homo sapiens) (P21728 whole entry, looked up): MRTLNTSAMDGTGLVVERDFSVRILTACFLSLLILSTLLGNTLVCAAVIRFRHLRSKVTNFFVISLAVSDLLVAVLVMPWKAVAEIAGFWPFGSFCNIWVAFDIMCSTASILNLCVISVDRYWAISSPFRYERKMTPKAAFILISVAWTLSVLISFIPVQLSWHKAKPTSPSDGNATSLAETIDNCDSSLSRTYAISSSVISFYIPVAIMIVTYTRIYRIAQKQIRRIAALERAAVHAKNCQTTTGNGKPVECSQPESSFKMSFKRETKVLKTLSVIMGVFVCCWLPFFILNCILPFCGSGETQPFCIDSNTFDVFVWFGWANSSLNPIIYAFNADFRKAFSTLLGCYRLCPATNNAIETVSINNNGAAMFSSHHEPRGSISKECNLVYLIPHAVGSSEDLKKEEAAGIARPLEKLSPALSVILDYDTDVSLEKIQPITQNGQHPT
In short: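 Inducible HEK293 T-REx D1 cells, force-coupled to calcium signalling, were plated at 4000 cells/well with tetracycline and held overnight at 30 C. After no-wash calcium dye loading, compound-evoked calcium rise over 180 s flagged agonists.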
`Cc1c2cnn(-c3ccccc3)c(=O)c2c(C)n1C(C)C(=O)Nc1ccc(Br)cc1F` (configuration not stated) was tested, and the activation was 34.5% (active). `O=C(Cc1ccc(S(=O)(=O)N2CCOCC2)s1)NCCC(c1ccccc1)c1ccccc1` was tested, and the activation was 2.27%. For `CC(=O)Oc1ccccc1C(=O)Nc1ncc([N+](=O)[O-])s1`, the activation was 32.6% (active). Work on `Cc1cc(C)c(NC(=O)CSc2nc3nccnc3c(=O)n2CCc2c[nH]c3ccccc23)c(C)c1` yielded an activation of 2.34%. Work on `CCN(CC)c1nn2c(=O)c(C(=O)NCCc3ccccc3)cnc2s1` yielded an activation of -0.903%. Work on `Cc1ccc(-n2c(SCC(=O)Nc3cccc(F)c3)nc3c(oc4ccccc43)c2=O)cc1C` yielded an activation of 4.64%. With `CCc1ccc(S(=O)(=O)Nc2cc3c(C(=O)OCc4ccccc4)c(C)oc3c3ccccc23)cc1` the activation was 5.87%. `Cc1cc(C)nc(NC(=O)Nc2ccccc2C(F)(F)F)n1` showed an activation of 7.87%. For `C=C(Br)Cn1c(CCCC)nc2ccccc21`, the activation was 2.85%. `COc1cccc2cc(-c3nc(Cl)c4c5c(sc4n3)CC(C)CC5)c(=O)oc12` (configuration not stated) showed an activation of -0.914%. Molecule `Cc1ccc(-c2nn(CCC(=O)Nc3ccc(Cl)c(Cl)c3)c(=O)c3ccccc23)cc1` has an activation of 0.86%. Molecule `O=C(N/N=C/C=C/c1ccco1)c1cccs1` has an activation of 2.91%. Molecule `CCC(=O)N1CCc2cc(Br)cc(S(=O)(=O)Nc3ccc(C)cc3C)c21` has an activation of 0.918%. `Cc1cccc(-n2cc(CN3CCN(C(=O)c4ncn[nH]4)CC3)c(-c3cccc(F)c3)n2)c1` gave an activation of 1.07%. Molecule `COc1ccc(/C=C(/NC(=O)c2ccco2)C(=O)Nc2ccc(C(C)=O)cc2)cc1` has an activation of -0.901%. `O=C1/C(=C/c2coc3ccc(O)cc3c2=O)SC(=S)N1c1ccccc1` gave an activation of 5.55%. With `COc1ccc(CN2CCN(Cc3ccc(OC)c(OC)c3OC)CC2)cc1` the activation was 1.73%. Work on `O=C(O)CCC(=O)Nc1ccc(N2CCOCC2)cc1` yielded an activation of 4.21%. `O=C(C[n+]1cc(Br)cc2ccccc21)c1ccc(F)cc1` was tested, and the activation was 39.6% (active). `CCc1nnc(SCC(=O)Nc2cc(OC)ccc2OC)nc1CC` gave an activation of 0.834%. `COCCCNC(=S)N1CCN(c2nc(-c3cccc(OC)c3)cs2)CC1` showed an activation of 6.03%. In the case of `S=C(Nc1ccc(Br)cc1Cl)NC1CCN(Cc2ccccc2)CC1`, the activation is reported as 30.9% (active). Work on `COc1ccc(-n2cc(CNC3CCOCC3)c(-c3cccc(F)c3)n2)cc1` yielded an activation of 14.3%. Molecule `COc1cccc(N2C(=O)CN(Cc3ccccc3)C2=S)c1` has an activation of 2.26%. `COc1ccc(C(=O)N2CCC(C(=O)Nc3ccc(C)cc3)CC2)cc1` showed an activation of 1.17%. For `Cc1cc(C)c(S(=O)(=O)N2CCC(C(=O)OCc3c(C)noc3C)CC2)c(C)c1`, the activation was 45.3% (active). In the case of `CN(c1ccccc1)c1ccc(/C=c2\s/c(=C(/C#N)C(=O)C(C)(C)C)n(Cc3ccco3)c2=O)cc1`, the activation is reported as 86% (active). `O=C(CNC(=O)c1ccc(Cl)c(C(F)(F)F)c1)OC(C(=O)Nc1cc(C(F)(F)F)ccc1Cl)c1ccccc1` (configuration not stated) showed an activation of 15.3%. `O=C(Nc1ccc2c(c1)OCO2)c1cc(-c2cccc(Cl)c2)on1` showed an activation of -1.41%. In the case of `Cn1c(COc2ccccc2C(C)(C)C)nc2ccccc21`, the activation is reported as 19.9%. `COc1ccc(Cl)cc1N(C)C(=O)c1cc2c(=O)oc3ccc(C)cc3c2s1` showed an activation of 1.68%. `CC(Oc1ccc(Br)cc1)C(=O)NC1CCCCCC1` (configuration not stated) was tested, and the activation was 1.77%. `COc1ccc(N(CC(=O)NCCc2ccc(Cl)cc2)S(=O)(=O)c2c(C)nn(C)c2C)cc1` was tested, and the activation was 0.495%. For `C=CCC1=C/C(=C\c2c(N)n3nc(CC(=O)N4CCOCC4)sc3nc2=O)C=C(OC)C1=O`, the activation was 38.1% (active). With `c1cnc(NC2C3CC4CC(C3)CC2C4)nc1` (configuration not stated) the activation was 7%. With `CCNS(=O)(=O)c1cc(-c2nnc(Nc3cccc(C(F)(F)F)c3)c3ccccc23)ccc1C` the activation was 4.19%. For `O=C(NCCCc1ccccc1)c1ccc2c(c1)sc1nc(-c3ccc(F)cc3)cn12`, the activation was 1.38%. For `CSCCC(NC(=O)COc1ccccc1)C(=O)OCCOc1ccc(Br)cc1` (configuration not stated), the activation was 30.8% (active). Work on `Cc1ccc(C(=O)NC2CCN(C#N)CC2)cc1` yielded an activation of -0.099%. `CCCOc1ccc(C(=O)Nc2ccc3oc(-c4cccc(Cl)c4Cl)nc3c2)cc1` gave an activation of 1.7%. With `CCOC(=O)N1CCc2c(sc(NCc3cccc(F)c3)c2C(=O)Nc2ccccc2OCC)C1` the activation was -1.06%. `CCCn1c(C)cc(/C=C(\C#N)C(=O)OCC(=O)N(C)c2c(N)n(Cc3ccccc3)c(=O)[nH]c2=O)c1C` showed an activation of 1.98%. `Cc1ccc(OCC(=O)Nc2ccc(OCc3cc(=O)n4c(C)csc4n3)cc2)cc1C` gave an activation of 5.64%. Molecule `CCOC(=O)c1c(C)oc2nc(C)nc(N3CCN(c4ccc(OC)cc4)CC3)c12` has an activation of 0.866%. In the case of `CCCN(CCC)S(=O)(=O)c1ccc(C(=O)N2CC3CCC(CC3)C2)cc1`, the activation is reported as 37.1% (active). `Cc1ccccc1OCCC(=O)OCC(=O)NC(C)c1ccccc1` (configuration not stated) was tested, and the activation was 1.35%. In the case of `CCOC(=O)c1c(NC(=O)NC(C)(C)C)sc2c1CCN(C)C2`, the activation is reported as 3.08%. In the case of `O=C(/C=C/c1cn(CC(O)CN2CCc3ccccc32)c2ccccc12)c1ccc(Br)cc1` (configuration not stated), the activation is reported as 11.4%. With `COc1ccc(C(=O)NNC(=S)NC(=O)c2ccccc2)cc1` the activation was 84.2% (active). `CC(C)CC(NS(=O)(=O)c1ccc2c(c1)oc(=O)n2C)C(=O)NCc1ccccc1Cl` (configuration not stated) showed an activation of 3.12%. In the case of `Cc1ccc(NC(=O)C(C)c2cccc(C(=O)c3ccccc3)c2)cc1` (configuration not stated), the activation is reported as 18.8%. Molecule `Cc1ccc(CNS(=O)(=O)c2ccc(-c3cc(C(F)(F)F)on3)s2)cc1` has an activation of 0.651%. `N#Cc1c(-c2cccs2)nc(SCC(=O)c2ccc(Br)cc2)[nH]c1=O` gave an activation of 27.1%. `Cc1ccc(-n2ncc3c(N4CCC(C(N)=O)CC4)ncnc32)cc1` gave an activation of -2.06%. Work on `Cc1cccc(N2CCN(S(=O)(=O)c3ccc4[nH]c5c(c4c3)CCCCC5)CC2)c1C` yielded an activation of 2.57%. With `COc1ccc(C(=O)NC(=S)N2CCNC(=O)C2CC(=O)OC(C)C)cc1` (configuration not stated) the activation was 2.67%. Molecule `Cc1c2cnn(-c3ccccc3)c(=O)c2c(C)n1CCCC(=O)N1CCN(C)CC1` has an activation of 0.261%. `Cc1cc(OCC(=O)Nc2ncn[nH]2)c(C)c(C)c1Br` gave an activation of 1.36%. `COc1ccc(-c2nc3sc(CCNC(=O)C(C)(C)C)c(C)n3n2)cc1` gave an activation of 3.98%. In the case of `C=CCn1c(=N)n(CC(O)COc2ccc(OC)cc2)c2ccccc21` (configuration not stated), the activation is reported as 40.4% (active). `COc1ccc(-c2cc(-c3ccc(F)cc3)nc3c2COc2ccccc2-3)cc1` gave an activation of -0.494%. `Cc1noc(/C=C/N(C)C)c1S(=O)(=O)N1CCCC(C(=O)Nc2cccc(F)c2)C1` (configuration not stated) showed an activation of 5.84%. `CCOC(=O)c1c(S(=O)(=O)NCC(=O)Nc2ccc(Cl)c(C(F)(F)F)c2)c(C)n(C)c1C` gave an activation of 6.5%. For `CC(C)(c1ccccc1)c1ccc(OCCN)cc1`, the activation was 63.3% (active). For `O=C(OCCN=C1NS(=O)(=O)c2ccccc21)c1cccc([N+](=O)[O-])c1`, the activation was 3%. In the case of `COc1ccc(Cn2ccn(CC(=O)Nc3cc(C)ccc3C)c(=O)c2=O)cc1`, the activation is reported as 18.9%. With `COC(=O)CC1=NN(c2ccccc2)C(=O)C1` the activation was 31.5% (active). In the case of `COC(=O)c1scc(-c2ccccc2)c1S(=O)(=O)Nc1ccccc1`, the activation is reported as 3.73%. `CC1(c2ccc(Cl)cc2Cl)NC(=O)N(CC(=O)Nc2cccnc2Cl)C1=O` (configuration not stated) gave an activation of 3.86%. For `N#CN1CCC(NS(=O)(=O)c2cccc(F)c2)C1` (configuration not stated), the activation was 0.986%. `Cc1ccc(S(=O)(=O)c2c(Nc3cccc(Cl)c3)sc(C(=O)c3ccc4c(c3)OCO4)c2N)cc1` was tested, and the activation was 61.9% (active). Molecule `COc1ccccc1OCCC(=O)OCC(=O)NCc1ccccc1` has an activation of -0.432%. `Cc1ccc(Cl)cc1NC(=O)CCC(=O)N1CC(C)Sc2ccccc21` (configuration not stated) gave an activation of 0.39%. Molecule `CCOC(=O)c1ccc(CN(Cc2ccccc2)S(=O)(=O)c2ccc(Cl)cc2)cc1` has an activation of 18.5%. Molecule `CCCN1CN=C(NS(=O)(=O)c2ccc(NC(C)=O)cc2)NC1` has an activation of -0.217%. In the case of `Cc1cc(C)c2nc3nc(C)cc(C)c3c(N)c2c1`, the activation is reported as 31% (active). For `COc1ccc(S(=O)(=O)Nc2cccc3cccnc23)c(N)c1`, the activation was 4.45%. `CN1C(=O)c2cccc3c(N)ccc(c23)C1=O` was tested, and the activation was 219% (active). Molecule `COc1ccc(CC(=O)Nc2nnc3n2CCS3)cc1OC` has an activation of 1.78%. In the case of `CCC(C(=O)Nc1ccc(C(C)C)cc1)c1ccccc1` (configuration not stated), the activation is reported as 75.7% (active). `Cc1c(Cl)cccc1NC(=O)C1CCCN(C(=O)c2cnn(-c3ccccc3)c2-n2cccc2)C1` (configuration not stated) was tested, and the activation was 4.43%. For `Cc1ccc(NC(=O)CCCNC(=O)c2ccc(Cl)cc2)cc1S(=O)(=O)N1CCOCC1`, the activation was 0.321%. For `CC(C)c1ccccc1OCC(O)CN(CC(O)COc1cccc2ccccc12)C(C)C` (configuration not stated), the activation was 6.15%. For `O=C(NC1CC1)C1=C[C@H](c2c[nH]c3ccccc23)C[C@H](OCc2ccc(CO)cc2)O1`, the activation was 7.93%. `CCC(C(=O)Nc1cccc(-c2nc3cccnc3s2)c1C)c1ccccc1` (configuration not stated) showed an activation of 6.2%. `COc1cc(OC)c(NC(=O)c2cc(S(=O)(=O)N3CCCC3)cn2C)cc1Cl` showed an activation of 0.318%. In the case of `COc1ccc(/C=C(\C#N)C(=O)ONC2=NCCCCC2)cc1`, the activation is reported as 4.53%.
Note: 0% is about no effect.
